High-throughput results deposited in PubChem by National Center for Advancing Translational Sciences (NCATS).
Shown are actives, neighbours in structure and some others; about 12% of the full set was active somewhere.
AMA1-RON2 inh – qHTS for Inhibitors of AMA1-RON; Towards Development of Antimalarial Drug Lead: Primary Screen; AlphaScreen AMA1-biotinylated RON2 peptide binding; 360,000 tested, 0.2% active; AID 720542, 2013; Plasmodium falciparum AMA1 (3D7) - RON2 peptide interaction; Potency, µM (doses to about 58.2 µM), hits mostly inhibitors; further: nearly all actives have a fitted effect of over 45% in size
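AMA1 (3D7) with his tag at 25 nM final met compounds first, then biotinylated RON2 peptide at 25 nM; detection used donor plus acceptor beads, 10 µg/mL apiece, read by AlphaScreen after 30 min at room temperature.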
Pf growth 96h – Primary qHTS for delayed death inhibitors of the malarial parasite plastid, 96 hour incubation | P. falciparum luciferase reporter growth, 96 h | Potency, µM (highest dose often 28.7 µM), usual class: inhibitors | 320,000 tested, 6.9% active | AID 504834, 2011
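96 h incubation, 37 C, 5% CO2, of luciferase-reporter P. falciparum-infected RBCs (2% hematocrit, 0.05% parasitemia final) with test compounds; endpoint luminescence.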
NS1 function inh – qHTS Assay for Inhibitors of Influenza NS1 Protein Function; Potency, µM (titrated, usually from 46.1 µM); 270,000 tested, 0.4% active; AID 2326, 2010; calls by dose curve; further: actives are rising curves; nearly all actives have a fitted effect of over 50% in size
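A cell-based growth assay was used: compounds that relieve NS1-induced slow growth of budding yeast raise OD600. Assay medium was yeast nitrogen base with ammonium sulphate and -URA supplement, pH 6.0, with 2% galactose.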
Pf growth 48h – Primary qHTS for delayed death inhibitors of the malarial parasite plastid, 48 hour incubation; 310,000 tested, 5.9% active; AID 504832, 2011; P. falciparum luciferase growth in erythrocytes, 48 h; Potency, µM (top dose mostly 28.7 µM), usual class: inhibitors
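Parasite viability was followed by luminescence of a genomically integrated firefly luciferase. Cultures held 0.1% parasitemia at 2% hematocrit (final), incubated under 5% CO2 at 37 C.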
SARS PLpro yeast – qHTS of Yeast-based Assay for SARS-CoV PLP; Potency, µM (titrated, usually from 32.9 µM), actives largely listed as activators; S. cerevisiae expressing SARS-CoV PLpro, growth rescue; 330,000 tested, 0.19% active; AID 485353, 2010; calls by dose curve; further: nearly all actives have a fitted effect of over 55% in size
HCV inhibitor – qHTS Assay for Inhibitors of Hepatitis C Virus (HCV); Huh7.5.1 HCVcc-Cre infection, luciferase reporter, 44 h; Potency, µM (titrated, usually from 41.8 µM), hits mostly inhibitors; 340,000 tested, 3.4% active; AID 651820, 2012
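Cells seeded at 1,000/well and cultured 4 h, then compounds added followed by HCVcc-Cre virus (~0.5 moi). After 44 h further culture, luciferase substrate was added, plates held 15 min at room temperature, and luminescence read for 15 sec.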
Hits are given with their value; - = inactive; ? = inconclusive; . = no result given; [ ] = dose if it differs, or a comment. Unless noted, the call rests on the fitted dose curve; in most records, active means well fitted curve in the direction sought with a large enough effect; inconclusive means small, poorly fitted or top-dose-only effect, or another doubt; inactive means no such curve, though single readings can be large; an effect the other way counts as inactive or inconclusive.

SMILES | AMA1-RON2 inh | Pf growth 96h | NS1 function inh | Pf growth 48h | SARS PLpro yeast | HCV inhibitor
CC1CCCN(CCCNC(=O)c2ccc3c(c2)N(Cc2ccccc2F)C(=O)c2ccccc2S3(=O)=O)C1 (stereo not given) | - | ? | - | 2.08µM | - | 10µM
CCOc1ccc2oc(C(=O)N3CCN(c4ccccn4)CC3)c(C)c2c1 | ? | 13.1µM | - | - | - | -
Cc1ccc(S(=O)(=O)c2nc(-c3ccccc3Br)oc2N(C)C)cc1 | - | . | . | . | . | ?
Cc1cc(Br)c2[nH]cc(CCNC(=O)c3ccco3)c2c1 | - | ? | - | ? | - | 13µM
CCCCCCCC/C=C\CCCCCCCC(=O)NCCc1ccc(O)c(O)c1 | - | ? | - | 10.4µM | . | ?
CCCn1c(/C=N/Nc2nc3ccccc3[nH]2)nc2ccccc21 | - | 4.1µM | - | 1.9µM | - | ?
COc1ccc(F)cc1C(=O)C1CCCN(C(=O)c2cccc(N(C)C)c2)C1 (stereo not given) | - | ? | - | 5.86µM | - | -
CC1CN(c2ccccc2)CCN1Cc1nc(Cc2ccccc2)no1 (stereo not given) | - | - | - | - | - | -
COc1cccc(CCc2ccccc2OCC(CN(C)C)OC(=O)CCC(=O)O)c1 (stereo not given) | . | 3.4µM | . | 4.8µM | . | .
O=[N+]([O-])c1ccc(-c2ccc(/C=N/Nc3nc(NCc4ccccc4)nc(N4CCOCC4)n3)o2)cc1 | - | ? | - | 1.47µM | - | ?
CCCCNC(=O)CS(=O)Cc1nc(-c2cccc(C)c2)oc1C (stereo not given) | - | 0.1µM | - | . | - | -
COc1cccc(-c2sc3ccc(OC)cc3c2-c2cc(F)cc(OC)c2)c1 | - | 2.9µM | . | ? | - | -
Cc1ccc(NC(=O)c2ccc3c(c2)OCO3)cc1S(=O)(=O)N1CCOCC1 | - | ? | . | - | - | -
Cn1cc(Br)c(C(=O)N/N=C/c2cc3c(cc2Cl)OCO3)n1 | - | - | - | - | - | -
Cc1ccc(S(=O)(=O)NCCNc2ccc([N+](=O)[O-])cc2C(F)(F)F)cc1 | - | 4.15µM | - | 10.4µM | - | -
Cc1ccc(C)c(NC(=S)Nc2cccc3cnccc23)c1 | - | 9.3µM | - | ? | - | ?
O=[N+]([O-])c1ccc(Nc2nc(N3CCOCC3)nc(N3CCOCC3)n2)cc1 | - | . | . | . | . | ?
O=C1[C@@H]2Cc3c([nH]c4ccccc34)C(c3ccc([N+](=O)[O-])cc3)N2C(=O)CN1C1CC1 (stereo not given in full) | - | ? | - | -[0.00184 µM] | - | ?
CCOC(=O)c1cnc(-n2nc(C)cc2C)nc1Nc1ccc(OC)cc1 | - | 1.9µM | - | 4.1µM | - | 11µM
COC(=O)c1ccc(Cn2cnc3c(cnn3-c3ccc(F)cc3)c2=O)o1 | - | - | - | - | - | -
CCc1ccc(-c2cc(C)no2)cc1S(=O)(=O)N1CCCN(Cc2ccc(F)cc2)C1 | - | ? | - | ? | - | 10µM
COc1ccc(CCn2c(=N)c(C(=O)NCC3CCCO3)cc3c(=O)n4ccccc4nc32)cc1 (stereo not given) | - | 4.65µM | - | 4.65µM | - | -
O=C(Oc1c(CN2CCOCC2)cc(Cl)c2cccnc12)c1ccccc1Cl | - | 1.31µM | . | ? | - | ?
CC(=O)c1ccc(S(=O)(=O)N2CCN(C(=O)c3ccc(N)c([N+](=O)[O-])c3)CC2)cc1 | - | ? | . | ? | - | -
COc1ccc(-c2cn3c(C)c(C(=O)N4CCN(c5ccccc5F)CC4)sc3n2)cc1 | - | ? | - | ? | - | ?
SMILES | AMA1-RON2 inh | Pf growth 96h | NS1 function inh | Pf growth 48h | SARS PLpro yeast | HCV inhibitor
COc1ccc(NC(=O)NNC(=O)COc2ccc3ccccc3c2)cc1 | - | - | - | - | - | -
CCN(C(=O)CN1CCOCC1)C1(C)C(=O)c2ccccc2C1=O | - | - | ? | - | - | -
COc1ccc(C(=O)C2CCCN(Cc3cccc(C)n3)C2)c(OC)c1 (stereo not given) | - | 1.04µM | - | 1.47µM | - | ?
COc1ccc(NC(=O)COC(=O)Cc2c(F)cccc2Cl)cc1OC | - | - | - | - | - | -
COc1ccccc1CNC(=O)CCS(=O)(=O)c1ccc2c(c1)CCN2C(C)=O | - | ? | - | ? | - | -
Cn1c([N+](=O)[O-])cnc1N1CCN(c2nncs2)C1=O | - | - | - | - | - | -
COc1ccc2o/c(=N\O)c(C(=O)Nc3ccc(C)cc3)cc2c1 | - | - | - | - | - | 10µM
CCN1CCN(C(=O)c2cc3c(s2)-c2ccccc2S(=O)(=O)C3)CC1 | - | - | - | - | - | -
Cc1ccc(CNC(=O)C23CN(Cc4ccccc4)CC2C(c2ccc([N+](=O)[O-])cc2)=NO3)cc1 (stereo not given) | - | ? | - | 11.7µM | - | -
CCOc1cc(/C=N/NC(=O)c2ccc(N(C)S(=O)(=O)c3ccccc3)cc2)ccc1OC | - | - | - | - | - | 8.91µM
Cc1n[nH]c(C)c1S(=O)(=O)N1CCC(C(=O)Nc2cccc(F)c2)CC1 | - | ? | - | - | - | -
CCN1CCN(c2nc(C)nc3c2sc(=S)n3C)CC1 | - | 3.7µM | - | - | - | ?
COc1ccc2cc(C(=O)C3CCCN(Cc4cccc(C)n4)C3)ccc2c1 (stereo not given) | - | ? | - | 0.657µM | - | ?
S=C1NCc2cncnc2N1 | - | . | . | . | . | .
O=C(CCNC(=O)c1ccc([N+](=O)[O-])cc1)Nc1nc2ccccc2[nH]1 | - | - | . | - | - | -
O=C(O)c1ccc2c(c1)C(=O)N(N1C(=O)c3ccccc3C1=O)C2=O | - | 9.3µM | - | - | - | -
Cc1ccc(CNC(=O)c2nnn(CC(=O)Nc3cc(C)cc(C)c3)c2N)cc1 | - | 2.1µM | - | - | - | -
COc1ccc(Cl)cc1C(=O)Nc1cccnc1 | - | - | - | - | - | ?
COc1ccc(-c2nc(NC(=O)C3CC(=O)N(Cc4ccco4)C3)sc2C)cc1 (stereo not given) | - | ? | . | 11.7µM | - | ?
CC(C)Cc1nc2oc3c(Cl)ncnc3c2c2c1CCC2 | - | - | - | - | - | 4.5µM
CC1CCC(NC(=O)C2CC(=O)N(c3ccc4c(c3)OCCO4)C2)CC1 (stereo not given) | - | - | - | - | - | -
CCCC(=O)Nc1ccc(Cl)c(NC(=O)c2ccc([N+](=O)[O-])cc2Cl)c1 | - | ? | - | - | - | ?
O=C(N/N=C/c1ccc(-c2ccccc2[N+](=O)[O-])o1)c1cccnc1 | - | - | - | - | - | -
CC(=O)[C@@]1(O)CC[C@H]2[C@H]3C[C@@H](C)C4=CC(=O)C=C[C@]4(C)[C@@]3(F)[C@@H](O)C[C@]21C | . | ? | . | - | . | .
Cc1ccc(NC(=S)Nc2cccc3cnccc23)cc1C | - | ? | - | ? | - | ?
O=c1c2c(-c3ccccc3)csc2nc2c3ccccc3c(NCCN3CCOCC3)nn12 | - | 1.17µM | . | 3.29µM | - | ?
CCN(CC)CCNC1=CC(=O)OC12CCCCC2 | - | 15µM | - | - | - | -
